A selection: hits, their analogues and other compounds. The true share with any hit is near 1.1%.
OPRM1-OPRD1 inv: mu-delta opioid heterodimer inverse agonism; 340,000 compounds, 0.21% hits; AID 504357; inhibition, % at 9.3 µM; cell-based MOR-DOR heterodimer luminescence; P35372+P41143; in the data active = inhibition above about 22%, passing the limit was not always enough;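 note: 0% = cells with DMSO and 100% = wells without cells with DMSO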
Target sequence (P35372 whole entry, looked up): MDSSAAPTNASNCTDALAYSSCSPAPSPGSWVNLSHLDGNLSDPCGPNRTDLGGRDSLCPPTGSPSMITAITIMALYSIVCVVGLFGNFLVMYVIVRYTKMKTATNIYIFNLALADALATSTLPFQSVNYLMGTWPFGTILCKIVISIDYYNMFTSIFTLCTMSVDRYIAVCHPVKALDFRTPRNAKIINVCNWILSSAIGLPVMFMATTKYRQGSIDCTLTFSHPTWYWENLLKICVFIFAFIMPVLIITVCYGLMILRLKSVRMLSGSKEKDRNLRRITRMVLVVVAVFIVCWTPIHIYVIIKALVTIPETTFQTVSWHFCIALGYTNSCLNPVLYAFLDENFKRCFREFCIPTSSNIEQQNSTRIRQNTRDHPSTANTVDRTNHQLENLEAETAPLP
Target sequence (P41143 whole entry, looked up): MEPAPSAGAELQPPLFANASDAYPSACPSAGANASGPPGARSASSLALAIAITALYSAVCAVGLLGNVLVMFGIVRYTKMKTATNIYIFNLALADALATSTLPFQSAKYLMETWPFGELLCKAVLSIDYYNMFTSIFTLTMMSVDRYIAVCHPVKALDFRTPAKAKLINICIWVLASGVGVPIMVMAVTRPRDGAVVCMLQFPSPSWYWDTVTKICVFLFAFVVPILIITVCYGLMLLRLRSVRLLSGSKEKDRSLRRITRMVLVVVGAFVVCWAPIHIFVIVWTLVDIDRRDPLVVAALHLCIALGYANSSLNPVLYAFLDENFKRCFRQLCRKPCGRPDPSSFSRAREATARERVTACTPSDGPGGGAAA
MOR-DOR ag: OPRM1-OPRD1 heterodimerization agonism; cells, luminescence; 340,000 compounds, 0.3% hits; activation, % at 9.3 µM; P35372+P41143; in the data active = activation above about 18%;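 note: 0% = vehicle-treated cells and 100% = reference agonist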
HTR5A ag: activates human HTR5A in OPRM1-OPRD1 agonist counter-screen | P47898 | HTR5A agonist assay, luminescence, cell-based | activation, % at 9.3 µM | 340,000 compounds, 0.61% hits | AID 504692; in the data active = activation mostly above about 9.5%, no sharp cut-off; inactive = mostly below about 7.6%;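 note: 0% = cells with vehicle only and 100% = reference agonist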
HTR5A inv ag: inverse agonist of human HTR5A in OPRM1-OPRD1 counter-screen; inhibition, % at 9.3 µM; 340,000 compounds, 0.083% hits; HTR5A cell line, luminescence, inverse agonism; in the data active = inhibition mostly above about 23%, no sharp cut-off; inactive = mostly below about 18%;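 note: 0% = cells with DMSO and 100% = no-cell wells with DMSO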
Bfl-1 A1 inh: inhibitors of the anti-apoptotic protein A1, read as caspase activation. caspase activation, % (no concentration beside the values). 330,000 compounds, 0.066% hits. MEF A1-2A-BIM cells, Caspase-Glo 3/7 luminescence, 3 h; percent of clofoctol response, vehicle zero;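 active = over half of replicate activation scores above 10%, or exactly half above 10 with the replicate mean above 10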
Numbers without * were called inactive.

What do the screens show for `COC(=O)c1cccc(C23CC4(C2)[C@H](CN(Cc2ccc(-c5ccccc5)cc2)[C@@H]4c2ccccc2)C3c2ccc(Cl)nc2)c1` (some centres undefined)?
OPRM1-OPRD1 inv: 19; MOR-DOR ag: -3; HTR5A ag: 1; HTR5A inv ag: -4; Bfl-1 A1 inh: -1

How did CS(=O)(=O)c1ccc2nc(NC(=O)c3ccc(Cn4cc(Br)cn4)o3)sc2c1 do in these assays?
OPRM1-OPRD1 inv: 7; MOR-DOR ag: -1; HTR5A ag: 4; HTR5A inv ag: -2; Bfl-1 A1 inh: 1

How did NC(=O)NCCCC(=O)NCC(c1ccccc1Cl)c1c[nH]c2ccccc12 (centres undefined) do in these assays?
OPRM1-OPRD1 inv: 5; MOR-DOR ag: -1; HTR5A ag: 0; HTR5A inv ag: 1; Bfl-1 A1 inh: 0

What do the screens show for `CCOC(=O)/C(=C\c1cccnc1)C(=O)c1cc(C(C)=O)c(Nc2ccccc2)s1`?
OPRM1-OPRD1 inv: 33*; MOR-DOR ag: -5; HTR5A ag: -7; HTR5A inv ag: 24; Bfl-1 A1 inh: 22*

How did CS(=O)(=O)c1nc(-c2cccs2)cc(C(F)(F)F)n1 do in these assays?
Bfl-1 A1 inh: 8.2*

Results for CCOc1ccc(-n2nnnc2SCC(=O)c2ccccc2)cc1 ?
OPRM1-OPRD1 inv: -6; MOR-DOR ag: 1; HTR5A ag: 13*; HTR5A inv ag: 9; Bfl-1 A1 inh: -1

Results for O=C(NC1=NCCS1)c1csc2ccccc12 ?
OPRM1-OPRD1 inv: 10; MOR-DOR ag: -2; HTR5A ag: -2; HTR5A inv ag: 18; Bfl-1 A1 inh: -5

What do the screens show for `O=C1OCc2cccc3cccc1c23`?
OPRM1-OPRD1 inv: 1; MOR-DOR ag: 0; HTR5A ag: -1; HTR5A inv ag: -6; Bfl-1 A1 inh: 1

Results for O=[N+]([O-])c1cc([N+](=O)[O-])c2cc(-c3cccnc3)[nH]c2c1 ?
OPRM1-OPRD1 inv: -12; MOR-DOR ag: 2; HTR5A ag: 4; HTR5A inv ag: -10; Bfl-1 A1 inh: 0

How did O=C(CCn1c(=S)[nH]c2ccccc2c1=O)N1CCCCC1 do in these assays?
OPRM1-OPRD1 inv: 13; MOR-DOR ag: -2; HTR5A ag: 9.4*; HTR5A inv ag: -35; Bfl-1 A1 inh: 1

How did CCn1c(C)nc2cc(C(=O)NN=C(C)c3ccc(C#N)cc3)ccc21 do in these assays?
OPRM1-OPRD1 inv: 9; MOR-DOR ag: -2; HTR5A ag: 13*; HTR5A inv ag: -52; Bfl-1 A1 inh: 0

How did Cn1c(CC(=O)Nc2ccccc2Cl)nnc1SCC(=O)NC1=NCCS1 do in these assays?
OPRM1-OPRD1 inv: 6; MOR-DOR ag: -1; HTR5A ag: 7; HTR5A inv ag: -19; Bfl-1 A1 inh: 0

How did O=S(=O)(c1ccc2c(c1)C(O)c1ccccc1CC2)C(F)(F)F (centres undefined) do in these assays?
OPRM1-OPRD1 inv: -39; MOR-DOR ag: 7; HTR5A ag: 13*; HTR5A inv ag: -32; Bfl-1 A1 inh: -2

How did NC(CSC(c1ccccc1)(c1ccccc1)c1cccc2ccccc12)C(=O)O (centres undefined) do in these assays?
OPRM1-OPRD1 inv: -92; MOR-DOR ag: 21*; HTR5A ag: 5; HTR5A inv ag: -21

Results for CC(=O)Nc1ccc(NC(=O)COc2ccc(S(=O)(=O)N3CCCC3)cc2)cc1 ?
OPRM1-OPRD1 inv: -1; MOR-DOR ag: 0; HTR5A ag: 2; HTR5A inv ag: 20; Bfl-1 A1 inh: 0

Results for NNS(=O)(=O)c1ccc2c(c1)Cc1cc(S(=O)(=O)NN)ccc1-2 ?
OPRM1-OPRD1 inv: 17; MOR-DOR ag: -4; HTR5A ag: 12*; HTR5A inv ag: -45; Bfl-1 A1 inh: 1

What do the screens show for `Cc1ccc(Nc2c(-c3ccccc3O)nc3cnccn23)cc1`?
OPRM1-OPRD1 inv: -11; MOR-DOR ag: 2; HTR5A ag: 2; HTR5A inv ag: -5; Bfl-1 A1 inh: 0

Results for COc1ccc2cc(C)c3nnc(SCC(=O)Nc4nc(-c5ccc(F)cc5)cs4)n3c2c1 ?
OPRM1-OPRD1 inv: 17; MOR-DOR ag: -3; HTR5A ag: 2; HTR5A inv ag: 9; Bfl-1 A1 inh: 16*

Results for COc1ccccc1CC(=O)N1CCN(S(=O)(=O)c2ccccc2F)CC1 ?
OPRM1-OPRD1 inv: 9; MOR-DOR ag: -2; HTR5A ag: 6; HTR5A inv ag: -23; Bfl-1 A1 inh: 0

What do the screens show for `C=CCN(C(=O)c1cccc(N2C(=O)C3CC=CC(C)C3C2=O)c1)c1ccccc1` (centres undefined)?
OPRM1-OPRD1 inv: 5; MOR-DOR ag: -1; HTR5A ag: -5; HTR5A inv ag: 12; Bfl-1 A1 inh: 0
